From PubChem BioAssay (NCI)
The panel holds about 83,000 compounds, 20% with a hit somewhere; the sample as a whole holds those more often.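 Interpretation: 100, growth as untreated; towards 0, rising growth inhibition; 0, no net growth; 0 to -100, cell death. Compounds scoring below 10 were considered active.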 Unmarked numbers belong to inactive results. The source made the active and inactive calls.

How the values were obtained:
Experiment in all cases: NCI-60 one-dose screen, 48 h (100 = growth as untreated, 0 = no growth, -100 = all killed)
Details in all cases: 10 µM unless noted
[1] = system: NCI-H23 lung
[2] = system: NCI-H226 lung
[3] = system: NCI-H322M lung
[4] = system: HOP-62 NSCLC
[5] = system: NCI-H460 lung
[6] = system: HOP-92 NSCLC
[7] = system: NCI-H522 lung
[8] = system: A549/ATCC NSCLC
[9] = system: 786-0 renal
[10] = system: COLO 205 colon
[11] = system: DU-145 prostate
[12] = system: K-562 leukemia
[13] = system: MALME-3M melanoma
[14] = system: MDA-MB-231 breast
[15] = system: RXF 393 renal
[16] = system: SF-268 CNS
[17] = system: SF-295 CNS
[18] = system: SF-539 CNS
[19] = system: UACC-257 melanoma
[20] = system: M14 melanoma

Compound: COc1ccc(-c2cc(-c3ccccc3)nc(NCCNc3ccnc4cc(Cl)ccc34)n2)cc1
- growth [1]: -77.2% (active)
- growth [2]: -37.9% (active)
- growth [3]: -81% (active)
- growth [4]: -83.8% (active)
- growth [5]: -60% (active)
- growth [6]: -77.4% (active)
- growth [7]: -61.9% (active)
- growth [8]: -75.5% (active)
- growth [9]: -81.7% (active)
- growth [10]: -80.8% (active)
- growth [11]: -73.8% (active)
- growth [12]: -47.1% (active)
- growth [13]: -77.1% (active)
- growth [14]: -89.8% (active)
- growth [15]: -87% (active)
- growth [16]: -40.1% (active)
- growth [17]: -75.4% (active)
- growth [18]: -81.7% (active)
- growth [19]: -78.8% (active)
- growth [20]: -78.7% (active)

Compound: Cc1ccc(NC(=O)N[C@@H](Cc2cc(F)cc(F)c2)C(=O)N[C@@H]2C(=O)N3CCC[C@H]3C(=O)N3CCCC[C@H]3C(=O)N[C@@H](C)C(=O)N3C[C@H](C)C[C@H]3C(=O)O[C@H]2C)cc1
- growth [1]: 33.5%
- growth [2]: 28.5%
- growth [3]: 62.8%
- growth [4]: 30.1%
- growth [5]: 25.6%
- growth [6]: 29.8%
- growth [7]: 31.8%
- growth [8]: 23.1%
- growth [9]: 28.2%
- growth [10]: 7.51% (active)
- growth [11]: 28.8%
- growth [12]: 14.3%
- growth [13]: 35%
- growth [14]: 4.01% (active)
- growth [15]: 28.8%
- growth [16]: 28.8%
- growth [17]: 18.5%
- growth [18]: 48.6%
- growth [19]: 18%
- growth [20]: 34%

Compound: CCN(CC)c1ccc2cc(C(Nc3ccc(Cl)cc3)c3nnnn3C(C)(C)C)c(=O)oc2c1 (stereo not given)
- growth [1]: 95.6%
- growth [2]: 82.9%
- growth [3]: 93.8%
- growth [4]: 99.5%
- growth [5]: 84.1%
- growth [6]: 76.9%
- growth [7]: 79.5%
- growth [8]: 77.9%
- growth [9]: 94%
- growth [10]: 114%
- growth [11]: 93.6%
- growth [12]: 78.9%
- growth [13]: 98.1%
- growth [14]: 90.8%
- growth [15]: 86.9%
- growth [16]: 80.6%
- growth [17]: 95.9%
- growth [18]: 94.8%
- growth [19]: 92.2%
- growth [20]: 97.6%

Compound: CC(C)C1=NOC(=O)C1=Cc1cn(-c2cccnc2)nc1-c1ccccc1
- growth [1]: 107%
- growth [2]: 106%
- growth [3]: 100%
- growth [4]: 100%
- growth [5]: 103%
- growth [6]: 92.6%
- growth [7]: 82.7%
- growth [8]: 94.8%
- growth [9]: 82.2%
- growth [10]: 107%
- growth [11]: 104%
- growth [12]: 72.7%
- growth [13]: 111%
- growth [14]: 96%
- growth [15]: 64.8%
- growth [16]: 102%
- growth [17]: 98.1%
- growth [18]: 104%
- growth [19]: 111%
- growth [20]: 103%

Compound: CCOc1ccc2sc(NS(=O)(=O)c3ccc(N)cc3)nc2c1
- growth [1]: 104%
- growth [2]: 94.7%
- growth [3]: 109%
- growth [4]: 100%
- growth [5]: 104%
- growth [6]: 94%
- growth [7]: 115%
- growth [8]: 112%
- growth [9]: 115%
- growth [10]: 103%
- growth [11]: 119%
- growth [12]: 103%
- growth [13]: 118%
- growth [14]: 106%
- growth [15]: 104%
- growth [16]: 110%
- growth [17]: 109%
- growth [18]: 99.5%
- growth [19]: 111%
- growth [20]: 109%

Compound: O=C(N/N=C/c1ccc([N+](=O)[O-])cc1)c1ccc(Br)o1
- growth [1]: 95.5%
- growth [2]: 100%
- growth [3]: 129%
- growth [4]: 119%
- growth [5]: 105%
- growth [6]: 101%
- growth [7]: 88.5%
- growth [8]: 92.7%
- growth [9]: 91.7%
- growth [10]: 116%
- growth [11]: 126%
- growth [12]: 114%
- growth [13]: 106%
- growth [14]: 113%
- growth [15]: 90.3%
- growth [16]: 111%
- growth [17]: 83%
- growth [18]: 97.8%
- growth [19]: 107%
- growth [20]: 107%

Compound: C#CCNC(=O)CC[C@]1(C)[C@H]2CC[C@@H]3[C@@H]([C@@](C)(O)CCC=C(C)C)CC[C@@]3(C)[C@]2(C)CC[C@H]1C(=C)C
- growth [1]: 16.3% [100 µM]
- growth [2]: 51.5% [100 µM]
- growth [3]: 75.7% [100 µM]
- growth [4]: 51.5% [100 µM]
- growth [5]: 33.7% [100 µM]
- growth [6]: -25.5% [100 µM] (active)
- growth [7]: -73.1% [100 µM] (active)
- growth [8]: 37.7% [100 µM]
- growth [9]: -67.9% [100 µM] (active)
- growth [10]: 42.7% [100 µM]
- growth [11]: 52.7% [100 µM]
- growth [12]: 5.99% [100 µM] (active)
- growth [13]: -73.6% [100 µM] (active)
- growth [14]: -24.5% [100 µM] (active)
- growth [15]: 30.6% [100 µM]
- growth [16]: -28.8% [100 µM] (active)
- growth [17]: 49% [100 µM]
- growth [18]: -81% [100 µM] (active)
- growth [19]: 61.5% [100 µM]
- growth [20]: 53.1% [100 µM]
